A selection: hits, their analogues and other compounds. The true share with any hit is near 1.2%.
GALK inhibitor = qHTS Assay for Inhibitors of Human Galactokinase (GALK); P51570; Purified GALK, Kinase-Glo residual ATP luminescence; Potency, µM (series often up to 57.5 µM), usual class: inhibitors; 270,000 compounds, 0.007% hits; AID 1868, 2009
Target sequence (P51570 whole entry, looked up): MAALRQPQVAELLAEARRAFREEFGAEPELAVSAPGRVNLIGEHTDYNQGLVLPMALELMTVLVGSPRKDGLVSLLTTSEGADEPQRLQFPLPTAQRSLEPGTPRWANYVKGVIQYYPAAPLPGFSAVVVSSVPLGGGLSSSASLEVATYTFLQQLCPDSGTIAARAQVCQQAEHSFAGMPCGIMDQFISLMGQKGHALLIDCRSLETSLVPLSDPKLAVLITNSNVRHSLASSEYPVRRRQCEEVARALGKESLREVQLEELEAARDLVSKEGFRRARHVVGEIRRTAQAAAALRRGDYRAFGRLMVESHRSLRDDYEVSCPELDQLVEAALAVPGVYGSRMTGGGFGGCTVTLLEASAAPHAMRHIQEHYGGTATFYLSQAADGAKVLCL
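Luminescence from leftover ATP (Ultra-Glo luciferase/luciferin) served as read-out after a 1 h room-temperature reaction of 5 nM GALK with 35 uM ATP and 100 uM galactose.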
TrxR1 substrate = qHTS Assay for Substrates of Mammalian Selenoprotein Thioredoxin Reductase 1 (TrxR1): qHTS; Thioredoxin reductase 1, cytoplasmic (Rattus norvegicus), O89049; AID 588456, 2011; 390,000 compounds, 0.01% hits; Potency, µM (titrated, usually from 114 µM); purified TrxR1 substrate turnover, NADPH consumption readout; further: nearly all actives have a fitted effect of over 50% in size
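Rat TrxR1, dispensed at 90 nM, was prereduced with 400 uM NADPH (final) for 5 min at ~22 deg C, then incubated with compound 15 min before 400 uM selenite. A first-read NADPH fluorescence drop versus no-compound background flagged substrates.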
NPSR antagonist = qHTS Assay for Antagonists of the Neuropeptide S Receptor: cAMP Signal Transduction | CHO-NPSR cells, cAMP TR-FRET, antagonist mode | Potency, µM (highest dose often 38.3 µM), hits mostly inhibitors | 220,000 compounds, 1% hits; further: nearly all actives have a fitted effect of over 50% in size
Target sequence (Q6W5P4 whole entry, looked up): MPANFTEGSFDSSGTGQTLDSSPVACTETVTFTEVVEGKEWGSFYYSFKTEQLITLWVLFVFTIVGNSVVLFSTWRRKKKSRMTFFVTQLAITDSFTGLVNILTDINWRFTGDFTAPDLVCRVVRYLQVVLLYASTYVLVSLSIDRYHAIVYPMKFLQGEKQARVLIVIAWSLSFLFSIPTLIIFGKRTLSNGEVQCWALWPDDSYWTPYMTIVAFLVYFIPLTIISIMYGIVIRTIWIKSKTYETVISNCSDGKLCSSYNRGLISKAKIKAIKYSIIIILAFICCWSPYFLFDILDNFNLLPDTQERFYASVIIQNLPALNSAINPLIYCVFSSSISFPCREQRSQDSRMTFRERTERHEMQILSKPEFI
TrxR1 inh = qHTS Assay for Inhibitors of Mammalian Selenoprotein Thioredoxin Reductase 1 (TrxR1): qHTS; recombinant rTrxR1, NADPH fluorescence consumption, selenite substrate; Potency, µM (titrated, usually from 114 µM), actives largely listed as inhibitors; 390,000 compounds, 1% hits; further: nearly all actives have a fitted effect of over 65% in size
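Rat TrxR1 (90 nM in the dispensed reagent) was pre-reduced with 400 uM NADPH for 5 min at room temperature, then incubated with compound for 15 min. After 400 uM selenite was added, NADPH fluorescence (Ex 340/Em 450 nm) was followed for 8 min.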
Each line names hits and unclear results; the compound was inactive in the other large screens; ! = a repeat was not active. The call rests on the fitted dose curve; in most records, active means well fitted curve in the direction sought with a large enough effect; inconclusive means small, poorly fitted or top-dose-only effect, or another doubt; inactive means no such curve, though single readings can be large; an effect the other way counts as inactive or inconclusive.

CN(C)c1ccc(-[n+]2c(-c3ccccc3)cc(-c3ccccc3)cc2-c2ccccc2)cc1	NPSR antagonist 12.6µM
COc1ccc(-c2cc3nc(C)c(CCC(=O)N4CCN(c5cc(C)ccc5C)CC4)c(C)n3n2)c(OC)c1	none (no result: GALK inhibitor, NPSR antagonist)
CCCCCCCCCC[Si](C)(C)CCC(=O)N[C@@H](Cc1ccc(C)cc1)c1ccccc1	none (no result: GALK inhibitor, NPSR antagonist)
O=[N+]([O-])c1ccc(Sc2nc3ccccc3o2)c([N+](=O)[O-])c1	NPSR antagonist inconclusive, TrxR1 inh 0.631µM
N[C@@H](Cn1cc(I)c(=O)[nH]c1=O)C(=O)O	none (no result: GALK inhibitor, TrxR1 substrate)
COc1ccc(/C=C/c2nc(-c3ccccc3O)n(-c3ccccc3)n2)cc1OC	none (no result: GALK inhibitor, NPSR antagonist)
Cc1cccc(N2C(=O)NC(=O)/C(=C/c3cc4c(cc3[N+](=O)[O-])OCO4)C2=O)c1	TrxR1 inh 7.08µM
O=C(O)Cn1cc(/C=C2\C(=O)NC(=O)N(Cc3ccco3)C2=O)c2ccccc21	TrxR1 inh 31.6µM
O=C(CN1CCOCC1)c1ccc2ccccc2c1	TrxR1 inh inconclusive (no result: GALK inhibitor, NPSR antagonist)
CCOC(=O)c1cc(C)sc1/N=C/C1C(=O)NC(=S)NC1=O	TrxR1 inh 0.708µM
CCN(CC)C(=O)c1ccc2c(c1)C1C(Cl)C(Sc3ccccc3[N+](=O)[O-])CC1C(C(=O)O)N2 (stereo not drawn)	NPSR antagonist inconclusive, TrxR1 inh 50.1µM
c1ccc(CCCN2CCN(CCOC(c3ccccc3)c3ccccc3)CC2)cc1	NPSR antagonist 15.8µM (no result: GALK inhibitor)
CC[N+](C)(C)c1cccc(O)c1	TrxR1 inh inconclusive
CN(C)c1ccc(C=C2C(=O)NC(=O)NC2=O)cc1[N+](=O)[O-]	TrxR1 inh inconclusive
O=C1/C(=C/c2ccccc2)C[C@@]2(O)[C@H]3Cc4ccc(O)c5c4[C@@]2(CCN3CC2CC2)C1O5 (stereo partly drawn)	TrxR1 inh 35.5µM (no result: GALK inhibitor, NPSR antagonist)
O=C(CSc1ccc(-c2ccco2)nn1)Nc1ccccc1	TrxR1 inh 20µM
COC1=C(C)C(=O)c2c(c(COC(N)=O)c3n2C[C@@H]2[C@@H]3N2C)C1=O (stereo partly drawn)	TrxR1 inh inconclusive (no result: GALK inhibitor, NPSR antagonist)
COC(=O)COc1ccc(/C=C2\C(=O)NC(=S)N(c3ccc(C)cc3)C2=O)cc1OC	TrxR1 inh 3.98µM (no result: NPSR antagonist)
Oc1ccc2c3c1OC1c4[nH]c5ccccc5c4C[C@@]4(O)C(C2)N(CC2CC2)CC[C@]314 (stereo partly drawn)	none (no result: GALK inhibitor, NPSR antagonist)
Cc1ccc(-c2nn(C)c(=O)c3ccccc23)cc1CNC(=O)/C=C/c1ccccc1	NPSR antagonist inconclusive
CCC(C)N1C(=O)/C(=C/c2ccc3c(c2)CCN3CCCCl)C(=O)NC1=S (stereo not drawn)	TrxR1 inh 12.6µM
c1ccc(N2CCN(c3ccccc3)CC2)cc1	none (no result: GALK inhibitor, NPSR antagonist)
CC1(C)N([O])C(c2ccc(C(=O)O)cc2)=[N+]([O-])C1(C)C	none (no result: GALK inhibitor, NPSR antagonist)
C[C@H]1CCCC=CC2C[C@H](O)C[C@@H]2[C@H](O)C=CC(=O)O1 (stereo partly drawn)	none (no result: GALK inhibitor, NPSR antagonist)
COc1ccc(N2C(=O)/C(=C/c3ccc(C)o3)C(=O)NC2=S)c(OC)c1	TrxR1 inh 14.1µM (no result: NPSR antagonist)
CN1C2CCC1CC(NC(=O)c1nn(C)c3ccccc13)C2 (stereo not drawn)	none (no result: GALK inhibitor, TrxR1 substrate)
CC(C)C[C@H]1C(=O)N2CCCC2[C@]2(O)O[C@](NC(=O)[C@@H]3C=C4c5cccc6[nH]c(Br)c(c56)C[C@H]4N(C)C3)(C(C)C)C(=O)N12 (stereo partly drawn)	NPSR antagonist 12.6µM, TrxR1 inh inconclusive (no result: GALK inhibitor, TrxR1 substrate)
O=C(CCN1CC2CCC(CC2)C1)c1cccs1	TrxR1 inh 0.447µM (no result: GALK inhibitor, NPSR antagonist)
COc1ccc(-c2cc(=NCCCCCC(=O)O)c3cc(C)ccc3o2)cc1	TrxR1 inh 15.8µM!
CCC1(c2ccccc2)C(=O)N(C)C(=O)N(C)C1=O	none
CN1CCC23CCCC[C@H]2C1Cc1ccc(O)cc13 (stereo partly drawn)	none (no result: GALK inhibitor, TrxR1 substrate)
CCN(CC)c1ccc(/C=C2/C(=O)NC(=O)N(CC3CCCO3)C2=O)cc1 (stereo not drawn)	TrxR1 inh inconclusive
CC(N)[C@H](O)c1ccc(O)c(O)c1 (stereo partly drawn)	TrxR1 inh 17.8µM (no result: GALK inhibitor)
CN1C(=O)N(C)C(=O)C2(Sc3ccccc3C2=O)C1=O	TrxR1 inh 28.2µM
O=C1NC(=O)C(=Cc2cc3c(cc2[N+](=O)[O-])OCO3)C(=O)N1	TrxR1 inh 8.91µM
O=C1NC(=O)C(=Cc2csc3ccccc23)C(=O)N1	TrxR1 inh inconclusive
C[C@]12CC[C@@H]3c4ccc(O)cc4C[C@@H](CCCCCCCCCS(=O)CCCC(F)(F)C(F)(F)F)[C@H]3[C@@H]1CC[C@@H]2O (stereo partly drawn)	TrxR1 substrate inconclusive (no result: GALK inhibitor, NPSR antagonist)
CN1C(=O)C(=Cc2ccccc2Oc2ccc(Cl)c(F)c2)C(=O)N(C)C1=O	TrxR1 inh 11.2µM
C[C@H]1CC[C@@H]2[C@@H](C)[C@H]3C(C[C@H]4C5CC[C@H]6C[C@@H](O)CC[C@]6(C)C5CC[C@]34C)N2C1 (stereo partly drawn)	none (no result: GALK inhibitor, NPSR antagonist)
CCOC(=O)COc1ccc(/C=C2\C(=O)NC(=S)N(c3ccc(OC)cc3)C2=O)cc1OC	TrxR1 inh 3.16µM (no result: NPSR antagonist)
CCCCCc1nc2c(c(=O)c3ccccc3n2C)c(=O)n1C1CCCCCC1	NPSR antagonist 10µM
Fc1ccc(C(OCCN2CCN(CCCc3ccccc3)CC2)c2ccc(F)cc2)cc1	NPSR antagonist inconclusive (no result: GALK inhibitor)
Cc1ccccc1N1C(=O)NC(=O)/C(=C\c2cc(Br)c(N3CCOCC3)o2)C1=O	NPSR antagonist 12.6µM, TrxR1 inh 22.4µM
CCN1C(=O)NC(=O)/C(=C\c2cn(CC(=O)O)c3ccccc23)C1=O	none (no result: TrxR1 substrate, NPSR antagonist, TrxR1 inh)
C[C@]12CC[C@H]3[C@@H](CCC4C[C@H](O)CC[C@@]43C)[C@@H]1CC[C@@H]2O (stereo partly drawn)	TrxR1 inh inconclusive (no result: GALK inhibitor, TrxR1 substrate)
O=C1NC(=O)C(=Cc2ccccc2[N+](=O)[O-])C(=O)N1	TrxR1 inh 7.94µM (no result: GALK inhibitor, NPSR antagonist)
Cc1ccccc1N1C(=O)NC(=O)/C(=C/c2ccc(N3CCOCC3)o2)C1=O	none
CCOC(=O)c1c(/N=C/C2C(=O)NC(=S)NC2=O)sc2c1CCC2	TrxR1 inh 17.8µM
O=C1NC(=O)C(=Cc2ccccc2Oc2ccc(F)cc2)C(=O)N1	TrxR1 inh 12.6µM
O=C1CCCCC1	none (no result: GALK inhibitor, NPSR antagonist)
O=C(CCN1CCN(c2ccccc2)CC1)c1ccc(Br)cc1	TrxR1 inh 3.98µM (no result: NPSR antagonist)

High-throughput results as filed in PubChem.
